The text below walks through data of article PMC7819943, “Rice protein-binding microarrays: a tool to detect cis-acting elements near promoter regions in rice”.

Over roughly 68,000 sequences, “fluorescence intensity (a.u.)” has its median near 9,100; the highest 2% begin near 16,000. Many of the other results were omitted from the sample, so the highest values are more common in it than they were.

Chain of OsWRKY34 (Q0JBA9 entry or part of it): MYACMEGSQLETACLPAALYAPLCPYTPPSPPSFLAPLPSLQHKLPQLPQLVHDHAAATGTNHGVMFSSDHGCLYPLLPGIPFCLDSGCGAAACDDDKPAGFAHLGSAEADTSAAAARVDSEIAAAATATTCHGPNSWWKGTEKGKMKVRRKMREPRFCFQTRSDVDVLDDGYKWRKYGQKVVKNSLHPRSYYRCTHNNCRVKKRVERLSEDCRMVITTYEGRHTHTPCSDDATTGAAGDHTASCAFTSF

This assay has as its target OsWRKY34 (Oryza sativa, UniProt Q0JBA9 1-250). As to the kind of experiment: protein-binding microarray (RPBM); PBS, 2% BSA, 51.3 ng/ul salmon testes DNA, 50 uM zinc acetate, 200 nM TF, 25 C, 1 h; high values mean tight binding. The note with it: protein: recombinant; tags: N-terminal polyhistidine and DsRed monomer fusion (pET32a); label: CyDye5-dUTP incorporated in the synthesized complementary strand; 3' TTTTT single-stranded linker to array surface; dsDNA, one strand shown. An outline of the steps:
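The binding signal is fluorescence intensity per feature, in arbitrary units, read on an Axon 4000B scanner. Polyhistidine- and DsRed-tagged transcription factors (N-terminal fusions) from E. coli BL21-CodonPlus were purified on Ni–NTA and applied at 200 nM for 1 h at 25 °C to a double-stranded, BSA-blocked custom Agilent array in buffer with 50 µM zinc acetate.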
For “TGTTCTCTCCTGCCTCCACACTTTCTGGCACGGTACAAAACGGAGTCACCTAGTGCAG”, the binding signal is 8370 fluorescence intensity (a.u.). On to “TGTTTGACATCGTTGACTTTTTAACACATGTTTCACTGTTCGGAGTCACCTAGTGCAG”, for which the binding signal is 36000 fluorescence intensity (a.u.). As for “ACACAGCCACACACCAACATGCCCTTCAGGTCTTCACACTCGGAGTCACCTAGTGCAG”, the binding signal was 9550 fluorescence intensity (a.u.). Consider “CTTTGCATCTCTTCTTTTCTTTCTTTTTTTTTTCTTTTCTCGGAGTCACCTAGTGCAG”, for which the binding signal was 12100 fluorescence intensity (a.u.).

Take “CTCATTGTTGTTGTGTTGTTGCGTTTGGTTTGGTGTGCTCCGGAGTCACCTAGTGCAG”: the binding signal is 8510 fluorescence intensity (a.u.). In the case of “AACACTCACATCAAGTCATCAACCGACCTTGTCAAGTCAACGGAGTCACCTAGTGCAG”, the binding signal is 10600 fluorescence intensity (a.u.). Take “TTCCCCATGTTTTTTTGCCCACTAACTCACTAGCCACCACCGGAGTCACCTAGTGCAG”: the binding signal was 10700 fluorescence intensity (a.u.). As to “AGGCTTCCAATCTTGTGCTAATCTGCTGGTGAAGTATATGCGGAGTCACCTAGTGCAG”, the binding signal was 8480 fluorescence intensity (a.u.).

As for “ACATGTGGAGGGAACAGGGCGTGGAATCAAGGGTCGGGATCGGAGTCACCTAGTGCAG”, the binding signal was 8290 fluorescence intensity (a.u.). The result for “GCTGTTATTGGTTGCTCCTCGCGGTCTCCTTTTTTGGTGACGGAGTCACCTAGTGCAG” reads 10800 fluorescence intensity (a.u.); that for “GTTTGTTGCAGTTTGGTGTGTATGTTTGTTGCACTTTGATCGGAGTCACCTAGTGCAG”, 9920 fluorescence intensity (a.u.).

As to “TTTAAAACTAGGACCTGAGTAAATATTTTTCTTGAGTTTTCGGAGTCACCTAGTGCAG”, the binding signal was 8040 fluorescence intensity (a.u.). For “TTTCTTGATTTGGTTGGGATTGGTTGTTCTTGGGCTTATCCGGAGTCACCTAGTGCAG”, the binding signal was 18900 fluorescence intensity (a.u.).

In the case of “GGGGCGTCCCGGGAGGGGAGGGAGATGGGGAGGGAGCGGACGGAGTCACCTAGTGCAG”, the binding signal was 16800 fluorescence intensity (a.u.).

As for “TAGACTTTTTCTCACATGTTTGACCATTCGTCTTATTCAACGGAGTCACCTAGTGCAG”, the binding signal is 11700 fluorescence intensity (a.u.).

Regarding “GTAATTCTGTTGTCATACGGTTTATTGTGTGGTTGCTGAACGGAGTCACCTAGTGCAG”, the binding signal was 9010 fluorescence intensity (a.u.). For the sequence “TTAACTGCAACCATAAGTTTCTGCGCCTAACTTTGATCGTCGGAGTCACCTAGTGCAG”, the binding signal is 8850 fluorescence intensity (a.u.). Consider “ATTTTTATAGTATTACATCTACGTGTAAAGTTTCATCTTTCGGAGTCACCTAGTGCAG”, for which the binding signal is 8260 fluorescence intensity (a.u.). For “ATTCAACACTTTTAAAATATTTTGATTGCGGTTTCTTTTACGGAGTCACCTAGTGCAG”, the binding signal is 9530 fluorescence intensity (a.u.). As for “GTACACGTTACCCGCGTGGGTGTGGGTATGGGGATGATTTCGGAGTCACCTAGTGCAG”, the binding signal is 11700 fluorescence intensity (a.u.).

Take “ACCTTAATTAATTAATCTTGTTTTCTCATGGAGTTGTCATCGGAGTCACCTAGTGCAG”: the binding signal was 10400 fluorescence intensity (a.u.). Turning to “TCACTTTTTTTTCCATTCATTGTATGATTTCTTCTATTATCGGAGTCACCTAGTGCAG”, the binding signal is 10900 fluorescence intensity (a.u.). Consider “CTGGACGCGGTCCTGCACGACACATGCATCATCTCCTCAACGGAGTCACCTAGTGCAG”, for which the binding signal is 8570 fluorescence intensity (a.u.). As to “TGGGGATGGCGGAGGTTAGCGGCGCGCTTTTTTTTCTATTCGGAGTCACCTAGTGCAG”, the binding signal was 14500 fluorescence intensity (a.u.).

For “GGCGCTTTATTCAATTGGTCCGCTCTCGGTCTCCTGCACGCGGAGTCACCTAGTGCAG”, the binding signal is 8270 fluorescence intensity (a.u.). Regarding “GTGGCGTCAAAGTATTGAGGGCGGGGATGCGGCCACCGTACGGAGTCACCTAGTGCAG”, the binding signal was 8640 fluorescence intensity (a.u.). Regarding “ACACGGCCACCCGCATCCGCACCACCCGCAAGCCGCGACGCGGAGTCACCTAGTGCAG”, the binding signal was 9450 fluorescence intensity (a.u.).

As to “GCGATGTCGGTGTGTGGGTGGTGGTATATTTTTCCTTTTTCGGAGTCACCTAGTGCAG”, the binding signal was 18000 fluorescence intensity (a.u.).

Regarding “TTCGCGCGCTGCTCGCTCGCTTGGTTGGTTGGTTGATTGCCGGAGTCACCTAGTGCAG”, the binding signal was 15200 fluorescence intensity (a.u.). In the case of “TGACGCCGTTAACTTTTTCTCACATATTTGACTATTTGTCCGGAGTCACCTAGTGCAG”, the binding signal was 10900 fluorescence intensity (a.u.). As to “CGCTGACCACGTTGACCATCTTCCATTTCTTCCCCTCGCCCGGAGTCACCTAGTGCAG”, the binding signal was 18600 fluorescence intensity (a.u.). Turning to “TATTCCTTTCATTGGGTTTGTGCGGGATGGCTGGTTGGTGCGGAGTCACCTAGTGCAG”, the binding signal is 18100 fluorescence intensity (a.u.). The result for “TTAGTACTATTAATTTGGTGGGGTTGGGTGGGTGCTGTAACGGAGTCACCTAGTGCAG” reads 16700 fluorescence intensity (a.u.). As for “GCGCGGCGGCGGTGGGGTGGTAGTGGTGGTGGGTGGAATGCGGAGTCACCTAGTGCAG”, the binding signal is 13500 fluorescence intensity (a.u.). Consider “CGTTGACTTTTTAGTACGTGTTTGACCATTCGTCTTATTCCGGAGTCACCTAGTGCAG”, for which the binding signal was 30200 fluorescence intensity (a.u.). Consider “AACCCTCATCTACTTCTGGCCCTCTAAGAGTTCTCCACTACGGAGTCACCTAGTGCAG”, for which the binding signal is 8400 fluorescence intensity (a.u.). With “TATTTGATCCCGTTTTTTAAAATCGAGCTTACCGTTTGACCGGAGTCACCTAGTGCAG”, the binding signal is 10500 fluorescence intensity (a.u.). For the sequence “TTGACAATGGTTGGGGTGGTGGTGGTGTTCGCGGTGATGACGGAGTCACCTAGTGCAG”, the binding signal was 31700 fluorescence intensity (a.u.). In the case of “GAGGTGTGTGTTCGTAGAGATGAGTGCGTGCGCGTTGTGACGGAGTCACCTAGTGCAG”, the binding signal is 9140 fluorescence intensity (a.u.).

Take “CTCTGTTTCTAAATATTTGACACCATTGACTTTTTAGCATCGGAGTCACCTAGTGCAG”: the binding signal was 10900 fluorescence intensity (a.u.). Next, “GTGTGTGCCTCCTTTTCTCTTCTTCAGTTTTCAACTCAAACGGAGTCACCTAGTGCAG”: 9440 fluorescence intensity (a.u.); “ACACAGGCAGCAGTAGCACCTCGATCCATCTACCATTTTACGGAGTCACCTAGTGCAG”: 10200 fluorescence intensity (a.u.). Next, “GACTTTTTAACACATGTTTGACCGTTCGTCTTATTCAAAACGGAGTCACCTAGTGCAG”: 10900 fluorescence intensity (a.u.).
